# The supplement of paper PMC10849652
# The full data set covers some 8,800 targets. This sample favours those with a hit. About 0.5% of all pairs of compound and target were hits. Unmarked numbers belong to inactive results.
# Compound: Cc1sc2c(c1C)C(c1ccc(Cl)cc1)=N[C@@H](CC(=O)OC(C)(C)C)c1nnc(C)n1-2
# Experiment: log2 fold change, soluble protein after heating vs DMSO (PISA); higher = thermal stabilisation; K562 lysate, 10 uM; active = over 0.2 and 3.5 SD of the protein, either way, in both replicates (recomputed)
# How it was run: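 Values give the log-two fold change in thermal stability against solvent controls, from duplicates. Crude K562 extract at 1 mg/mL protein, made by dounce homogenisation in PBS pH 7.4 with 1 mM MgCl2, was treated with 10 μM compound for 30 min. After 3 min heating across 48°C-58°C, aliquots were pooled, adjusted to 0.5% NP-40 at 4°C and centrifuged at 21,000xg for 90 min. The supernatant was measured by TMTpro 16plex LC-MS/MS with channel sums equalised.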
# Chain of UniProt Q9NRW3 (Q9NRW3 whole entry, looked up): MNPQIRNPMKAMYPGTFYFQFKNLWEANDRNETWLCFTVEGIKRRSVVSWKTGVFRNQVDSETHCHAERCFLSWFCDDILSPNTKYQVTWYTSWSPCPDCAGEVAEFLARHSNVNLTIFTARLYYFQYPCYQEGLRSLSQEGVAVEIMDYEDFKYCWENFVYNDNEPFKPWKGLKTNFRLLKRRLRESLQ
# Chain of UniProt P42684 (P42684 whole entry, looked up): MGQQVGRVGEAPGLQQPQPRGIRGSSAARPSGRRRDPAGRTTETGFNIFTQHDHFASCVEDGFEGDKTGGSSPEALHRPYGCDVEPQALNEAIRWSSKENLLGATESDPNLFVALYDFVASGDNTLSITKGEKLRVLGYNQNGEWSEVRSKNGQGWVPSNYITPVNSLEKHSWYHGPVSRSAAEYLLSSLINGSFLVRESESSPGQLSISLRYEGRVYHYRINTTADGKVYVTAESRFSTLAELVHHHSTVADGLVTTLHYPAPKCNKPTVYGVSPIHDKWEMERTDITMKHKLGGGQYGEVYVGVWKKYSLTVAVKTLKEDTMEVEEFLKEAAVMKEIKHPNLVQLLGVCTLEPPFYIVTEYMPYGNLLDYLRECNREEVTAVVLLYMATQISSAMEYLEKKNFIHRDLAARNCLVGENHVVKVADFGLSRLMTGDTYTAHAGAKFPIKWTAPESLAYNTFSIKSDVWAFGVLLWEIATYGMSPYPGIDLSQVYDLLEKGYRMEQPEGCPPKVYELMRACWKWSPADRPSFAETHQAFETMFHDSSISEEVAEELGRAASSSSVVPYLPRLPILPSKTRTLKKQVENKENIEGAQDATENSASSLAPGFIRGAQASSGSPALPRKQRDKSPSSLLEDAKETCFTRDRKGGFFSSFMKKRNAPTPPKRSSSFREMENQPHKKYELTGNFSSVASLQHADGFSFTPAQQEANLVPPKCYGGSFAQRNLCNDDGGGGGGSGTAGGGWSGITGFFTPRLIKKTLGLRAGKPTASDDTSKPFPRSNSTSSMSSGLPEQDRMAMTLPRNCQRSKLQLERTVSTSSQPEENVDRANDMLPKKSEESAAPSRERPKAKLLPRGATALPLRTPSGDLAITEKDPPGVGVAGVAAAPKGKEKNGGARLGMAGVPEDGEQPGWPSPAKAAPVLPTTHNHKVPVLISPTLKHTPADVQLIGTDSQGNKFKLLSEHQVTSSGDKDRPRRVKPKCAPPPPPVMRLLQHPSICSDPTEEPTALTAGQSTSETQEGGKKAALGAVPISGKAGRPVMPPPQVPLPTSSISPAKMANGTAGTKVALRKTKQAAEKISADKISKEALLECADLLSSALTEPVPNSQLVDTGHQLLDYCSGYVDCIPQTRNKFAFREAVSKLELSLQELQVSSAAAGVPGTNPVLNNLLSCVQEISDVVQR
# Chain of UniProt O43823 (O43823 whole entry, looked up): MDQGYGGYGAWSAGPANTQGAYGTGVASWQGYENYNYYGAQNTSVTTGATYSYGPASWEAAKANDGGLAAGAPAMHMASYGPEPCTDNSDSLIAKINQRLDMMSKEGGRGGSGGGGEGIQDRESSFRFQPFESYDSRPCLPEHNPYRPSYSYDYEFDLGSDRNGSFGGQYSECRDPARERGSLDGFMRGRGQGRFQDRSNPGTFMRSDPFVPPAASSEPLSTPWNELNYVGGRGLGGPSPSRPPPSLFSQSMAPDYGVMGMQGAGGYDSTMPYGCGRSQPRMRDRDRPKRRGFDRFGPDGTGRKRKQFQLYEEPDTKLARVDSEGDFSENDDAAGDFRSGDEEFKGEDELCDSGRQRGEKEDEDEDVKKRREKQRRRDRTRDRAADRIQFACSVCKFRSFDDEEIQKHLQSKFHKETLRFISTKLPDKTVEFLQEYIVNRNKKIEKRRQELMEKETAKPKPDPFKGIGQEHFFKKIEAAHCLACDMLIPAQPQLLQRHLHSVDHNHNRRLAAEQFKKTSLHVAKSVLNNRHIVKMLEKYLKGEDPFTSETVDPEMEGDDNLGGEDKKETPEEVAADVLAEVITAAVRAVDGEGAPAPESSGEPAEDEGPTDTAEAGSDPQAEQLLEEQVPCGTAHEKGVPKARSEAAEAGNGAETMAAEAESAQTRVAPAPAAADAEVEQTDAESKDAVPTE
# Chain of UniProt Q5VST6 (Q5VST6 whole entry, looked up): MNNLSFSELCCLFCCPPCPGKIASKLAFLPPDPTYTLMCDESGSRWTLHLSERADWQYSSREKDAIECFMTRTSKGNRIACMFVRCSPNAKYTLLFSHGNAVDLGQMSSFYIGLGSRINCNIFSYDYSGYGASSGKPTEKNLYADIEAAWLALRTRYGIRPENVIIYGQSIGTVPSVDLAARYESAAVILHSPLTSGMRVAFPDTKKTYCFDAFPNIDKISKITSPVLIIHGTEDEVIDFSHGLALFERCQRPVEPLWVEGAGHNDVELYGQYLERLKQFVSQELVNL
# Chain of UniProt Q7L211 (Q7L211 whole entry, looked up): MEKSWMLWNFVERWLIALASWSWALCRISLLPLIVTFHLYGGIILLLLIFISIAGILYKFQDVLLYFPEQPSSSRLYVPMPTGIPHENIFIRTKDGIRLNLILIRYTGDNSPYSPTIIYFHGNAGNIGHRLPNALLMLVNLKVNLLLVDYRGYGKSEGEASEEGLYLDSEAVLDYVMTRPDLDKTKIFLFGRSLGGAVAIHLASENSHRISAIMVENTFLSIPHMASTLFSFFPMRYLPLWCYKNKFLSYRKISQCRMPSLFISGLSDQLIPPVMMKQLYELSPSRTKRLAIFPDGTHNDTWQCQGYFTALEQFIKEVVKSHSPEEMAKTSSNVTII
# Chain of UniProt Q16186 (Q16186 whole entry, looked up): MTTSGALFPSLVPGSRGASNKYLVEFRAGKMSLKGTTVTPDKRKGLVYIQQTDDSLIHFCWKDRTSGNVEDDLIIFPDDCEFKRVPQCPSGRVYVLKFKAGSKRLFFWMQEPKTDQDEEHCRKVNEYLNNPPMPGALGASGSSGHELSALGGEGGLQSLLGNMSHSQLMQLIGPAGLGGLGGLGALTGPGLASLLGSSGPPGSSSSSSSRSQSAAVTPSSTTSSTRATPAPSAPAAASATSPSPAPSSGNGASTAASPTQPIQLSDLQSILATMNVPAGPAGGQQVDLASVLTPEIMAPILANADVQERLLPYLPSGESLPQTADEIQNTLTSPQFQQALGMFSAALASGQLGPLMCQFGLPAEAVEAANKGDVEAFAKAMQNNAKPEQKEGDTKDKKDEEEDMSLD
# Chain of UniProt Q6AI12 (Q6AI12 whole entry, looked up): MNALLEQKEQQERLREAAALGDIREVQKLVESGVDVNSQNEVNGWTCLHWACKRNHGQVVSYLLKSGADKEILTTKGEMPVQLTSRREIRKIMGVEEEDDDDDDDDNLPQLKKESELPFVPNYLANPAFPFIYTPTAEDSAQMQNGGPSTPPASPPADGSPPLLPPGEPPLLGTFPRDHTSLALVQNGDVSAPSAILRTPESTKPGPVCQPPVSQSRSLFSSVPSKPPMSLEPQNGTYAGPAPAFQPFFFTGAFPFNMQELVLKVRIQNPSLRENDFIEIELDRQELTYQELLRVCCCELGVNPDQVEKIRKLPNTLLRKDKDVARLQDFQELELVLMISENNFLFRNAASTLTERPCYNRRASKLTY
# Chain of UniProt P33121 (P33121 whole entry, looked up): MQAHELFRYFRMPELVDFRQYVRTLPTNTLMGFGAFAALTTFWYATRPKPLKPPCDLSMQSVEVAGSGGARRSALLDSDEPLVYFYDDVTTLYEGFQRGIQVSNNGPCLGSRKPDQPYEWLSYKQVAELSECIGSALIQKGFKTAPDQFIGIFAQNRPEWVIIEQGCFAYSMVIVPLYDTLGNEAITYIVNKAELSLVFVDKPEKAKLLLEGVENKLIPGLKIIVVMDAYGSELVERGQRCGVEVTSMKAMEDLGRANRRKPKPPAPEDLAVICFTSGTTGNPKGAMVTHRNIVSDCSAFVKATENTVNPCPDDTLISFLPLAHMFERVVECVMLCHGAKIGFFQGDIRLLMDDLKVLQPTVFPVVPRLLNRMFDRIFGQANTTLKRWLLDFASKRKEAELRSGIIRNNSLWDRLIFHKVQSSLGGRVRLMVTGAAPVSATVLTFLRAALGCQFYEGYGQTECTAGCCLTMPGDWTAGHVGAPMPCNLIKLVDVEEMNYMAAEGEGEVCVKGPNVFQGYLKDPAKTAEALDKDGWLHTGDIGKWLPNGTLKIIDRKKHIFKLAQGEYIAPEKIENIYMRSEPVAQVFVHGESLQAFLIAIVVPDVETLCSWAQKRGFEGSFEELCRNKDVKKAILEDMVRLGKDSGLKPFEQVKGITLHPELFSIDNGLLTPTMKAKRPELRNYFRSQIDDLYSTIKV
# Chain of UniProt Q9UG63 (Q9UG63 whole entry, looked up): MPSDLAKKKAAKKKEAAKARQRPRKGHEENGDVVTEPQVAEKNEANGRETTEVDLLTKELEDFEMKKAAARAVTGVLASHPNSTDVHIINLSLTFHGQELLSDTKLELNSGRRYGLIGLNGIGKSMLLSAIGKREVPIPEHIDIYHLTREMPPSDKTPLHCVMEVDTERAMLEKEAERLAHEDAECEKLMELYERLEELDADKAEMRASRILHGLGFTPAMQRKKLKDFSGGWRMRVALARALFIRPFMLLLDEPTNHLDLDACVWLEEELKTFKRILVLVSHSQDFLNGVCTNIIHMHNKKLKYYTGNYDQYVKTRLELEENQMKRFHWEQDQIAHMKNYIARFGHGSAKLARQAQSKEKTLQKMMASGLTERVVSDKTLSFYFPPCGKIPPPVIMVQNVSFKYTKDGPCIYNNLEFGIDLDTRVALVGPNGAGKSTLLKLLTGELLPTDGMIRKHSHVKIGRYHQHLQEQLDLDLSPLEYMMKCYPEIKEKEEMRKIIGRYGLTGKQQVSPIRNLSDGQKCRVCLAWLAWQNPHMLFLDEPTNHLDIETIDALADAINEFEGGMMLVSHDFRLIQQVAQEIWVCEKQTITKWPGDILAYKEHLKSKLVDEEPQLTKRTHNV
row,Target,log2 fold change
1,ARGLU1 (UniProt Q9NWB6),-0.026
2,ANXA13 isoform 2 (UniProt P27216),0.17
3,ARL13B (UniProt Q3SXY8),0.019
4,ABHD13 (UniProt Q7L211),-0.171
5,ANKRD40 (UniProt Q6AI12),-0.156
6,AIMP1 isoform 2 (UniProt Q12904),0.029
7,ACSL1 (UniProt P33121),0.063
8,AK4 (UniProt P27144),0.024
9,AIFM2 (UniProt Q9BRQ8),-0.007
10,AGO4 (UniProt Q9HCK5),-0.011
11,ADRM1 (UniProt Q16186),-0.026
12,AKT1 (UniProt P31749),-0.009
13,ACTG1 (UniProt I3L4N8),-0.245
14,ABCF3 (UniProt Q9NUQ8),0.013
15,ABCF2 isoform 2 (UniProt Q9UG63),-0.019
16,ACIN1 (UniProt E7EQT4),0.032
17,ABHD17B (UniProt Q5VST6),-0.044
18,ABL2 (UniProt P42684),-0.14
19,AKR1B1 (UniProt P15121),-0.146
20,AKAP8 (UniProt O43823),-0.009
21,ALDH5A1 isoform 2 (UniProt P51649),0.004
22,APOBEC3C (UniProt Q9NRW3),0.014
23,AP1G2 (UniProt O75843),0.028
